# Screening results as filed in PubChem.
# Hits are enriched below; roughly 3.5% of the tested compounds scored in any of these assays.
# Pf apPOL block – Pf-apPOL DNA polymerase inhibition; Recombinant Pf-apPOL, molecular beacon fluorescence, 1.5 h; inhibition, % at 10 µM; 0.25% of 210,000 active; AID 1794808
# mHTT-CaM PPI inh – inhibitors of human mutant huntingtin-calmodulin interaction; inhibition, % at 15 µM; AlphaScreen His-mHTT/GST-CaM binding, luminescence; P42858; AID 1671202; 3.6% of 190,000 active;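 note: 0% = both proteins with DMSO and 100% = one protein alone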
# An asterisk follows results filed as active; i = inactive; . = no result given. Cut-off read from the data, not from the text of the source: active = inhibition above about 50%; inactive = the rest.
SMILES,Pf apPOL block,mHTT-CaM PPI inh
COc1ccc(C)cc1S(=O)(=O)n1nc(C)cc1C,-3.1,-21.4
CCOc1ccc(S(=O)(=O)Nc2ccc(Br)cc2)cc1,-4.9,-18.6
CCn1cc(/C=C2\C(=O)NC(=O)N(c3ccc(F)cc3)C2=O)c2ccccc21,-4.0,8.0
COc1ccc(/C=C(\C#N)c2nc(-c3ccc(OC)c(OC)c3)cs2)cc1O,0.5,1.2
COc1cccc(NC(=O)Cn2c(-c3ccccc3F)nc3ccccc3c2=O)c1,-0.9,4.0
Cc1ccsc1C(=O)N1CCCN(C2CCN(Cc3ccc(F)cc3)C2=O)CC1 (stereo unspecified),8.3,64.1*
COC(=O)[C@H](C(C)C)N(CCc1cn(Cc2ccc(C)cc2)nn1)S(=O)(=O)c1ccccc1Br,-6.9,-1.1
CCCCNc1nc(SCC(=O)c2ccc(O)c(O)c2)nc2ccccc12,-5.4,64.0*
Cc1cccc(C(=O)N2N=C(C(F)(F)F)CC2(O)c2ccc(Br)cc2)c1 (stereo unspecified),1.3,72.0*
CC1C(=O)N(c2ccc(Cl)cc2)CCN1C(=O)c1cccc(Br)c1 (stereo unspecified),-4.3,-0.6
COc1ccc(CNC(=O)c2cc3c(n2C)CCN(Cc2ccc(F)cc2)C3)cc1OC,-5.3,75.6*
O=C(NN1CCOCC1)c1cccc([N+](=O)[O-])c1,8.0,2.8
Brc1ccc2c(c1)C1CC(c3ccco3)=NN1C(c1cccs1)O2 (stereo unspecified),1.2,89.0*
CC(C)(C)c1cc(S)cc(C(C)(C)C)c1O,.,12.8
CCOC(=O)C1=C(N)Oc2c(oc(CO)cc2=O)C1c1cccnc1 (stereo unspecified),-6.9,-0.8
O=C(Nc1cccc([N+](=O)[O-])c1)c1ccc2nc(N3C(=O)CCC3=O)sc2c1,-4.5,4.3
COc1ccc(C2/C=C\CN(C(=O)c3ccc(C)cc3)CC(=O)N2Cc2ccc(F)cc2)cc1 (stereo unspecified),-3.3,74.7*
Cc1cccc(C2=NC3(CCN(CC(=O)Nc4ccc(F)cc4)CC3)NC2=O)c1,5.1,68.7*
O=C(c1ccccc1)N1CCC(CCNS(=O)(=O)c2ccc(F)c(Cl)c2)CC1,1.3,22.5
O=C1C(=O)N(c2cccnc2)C(c2ccccc2[N+](=O)[O-])C1=C(O)c1ccc(Cl)cc1 (stereo unspecified),-218.4,87.8*
O=C(Cc1ccccc1F)N1CCC(COc2ccccc2C(=O)N2CCCCC2)CC1,70.6*,1.2
COc1ccccc1CNC(=O)CSc1nc2nc(C)c(Cc3ccccc3)c(C)n2n1,-2.5,10.0
Cc1cc(Cl)ccc1N1CCN(C(=O)c2cccc(F)c2)C(C)C1=O (stereo unspecified),-1.6,4.8
Cc1ccc(CN2C(=O)NC3(CCCN(C(=O)c4cc(C)cc(C)c4)C3)C2=O)cc1 (stereo unspecified),-7.5,3.0
Cc1ccc(S(=O)(=O)N=C2C=C(Nc3cccc(C(=O)O)c3)C(=O)c3ccccc32)c(C)c1,46.8,86.0*
SMILES,Pf apPOL block,mHTT-CaM PPI inh
O=C(CSc1nnc(-c2ccco2)c(-c2ccco2)n1)Nc1ccc(Cl)cc1Cl,-4.3,85.0*
CCOCCCNC(=O)CN1C(=O)/C(=C/c2ccc(C(F)(F)F)cc2)Sc2ccccc21,-25.8,16.0
O=C(Nc1ccccc1N1CCOCC1)c1sc2ccccc2c1Cl,-4.1,-5.1
c1ccc(-c2noc(CN3CCN(C(c4ccccc4)c4ccccc4)CC3)n2)cc1,.,-7.3
CC(C)(O)C#Cc1ccc(C(=O)Nc2ccc(OC(F)(F)Cl)cc2)cc1,-5.5,-5.2
O=C(Nc1ccccc1Cl)c1ccc(F)c(S(=O)(=O)NC2CCCCCC2)c1,-4.1,-3.0
COc1cccc(-c2noc(C3CCCN3C(=O)Nc3ccc(F)c(Cl)c3)n2)c1 (stereo unspecified),-1.4,57.9*
O=C1CC(C(=O)N2CCc3ccccc3C2)CN1CCc1c[nH]c2ccc(Cl)cc12 (stereo unspecified),3.1,65.0*
CCN1CCn2c3c(c4cc(Cl)ccc42)CCCC31 (stereo unspecified),-5.3,20.7
O=C(Nc1ccccc1F)C(NS(=O)(=O)c1cccs1)c1ccccc1 (stereo unspecified),-4.9,3.0
CCC(=O)NC(c1ccccc1Cl)c1cc([N+](=O)[O-])c2cccnc2c1O (stereo unspecified),-3.2,100.0*
Cc1ccc(C(=O)N2CCC(CCNS(=O)(=O)c3c(C)noc3C)CC2)cc1,-0.6,61.9*
CN1C(=O)/C(=N\OC(=O)c2ccccc2Br)c2ccccc21,1.5,i
Cc1ccc(CNC(=O)c2oc3ccc(S(=O)(=O)N4CCCCC4)cc3c2C)cc1,-6.3,-10.0
CCC1=C(C)/C(=C\c2[nH]c(C)c(CC)c2C)N=C1C,-3.3,95.0*
CCN(CC)C(=NS(=O)(=O)c1ccc(C)cc1C)c1ccccc1,-2.6,-1.0
CSc1nc2c(c(=O)[nH]1)C1(CCCCC1)Cc1ccccc1-2,1.4,-5.4
Cc1cc(NC(=O)CSc2ccc(NC(=O)C3CC3)nn2)no1,-0.9,-13.8
N#C/C(=C\c1ccc(-c2ccccc2F)o1)c1nn(CCO)c(N)c1C#N,-1.3,12.0
CCN(CC)CCSc1nc2ccc(OC)cc2[nH]1,4.7,26.0
Cn1nc(-c2ccccc2)cc1C(=O)NCCn1nc(-c2ccc(Cl)cc2)ccc1=O,-7.7,-5.7
Cc1ccc2nc(-c3ccc(NC(=O)CSc4nc(C(F)(F)F)cc(=O)[nH]4)cc3)sc2c1,-2.3,2.0
